Screens as filed in PubChem.
Mtb hypoxia rep = Mtb hypoxia fluorescent reporter inhibition; M. tuberculosis hypoxia-regulated fluorescent reporter, fluorescence; fluorescence inhibition, % (test concentration not listed); actives 0.1% (n = 300,000); AID 1159583; in the data active = fluorescence inhibition mostly above about 23%, no sharp cut-off; inactive = mostly below about 17%
Y pestis TopoI = inhibitors of Yersinia pestis topoisomerase I. Y. pestis Topo-I cleavage product accumulation, plate reader. activity, % at 10 µM. actives 0.064% (n = 360,000); in the data active = activity above about 50%, passing the limit was not always enough
PrPC surface inh = inhibitors of human cell surface prion protein PrPC | inhibition, % at 13.8 µM | P04156 | AID 720596 | actives 0.43% (n = 370,000) | TR-FRET read-out; in the data active = inhibition above about 24%
Mtb FBA inh = inhibits M. tuberculosis FBA enzyme. P9WQA3. purified M. tuberculosis FBA, fluorescence read-out. inhibition, % at 1 µM. actives 2.3% (n = 360,000). AID 588726
Target sequence (P9WQA3 whole entry, looked up): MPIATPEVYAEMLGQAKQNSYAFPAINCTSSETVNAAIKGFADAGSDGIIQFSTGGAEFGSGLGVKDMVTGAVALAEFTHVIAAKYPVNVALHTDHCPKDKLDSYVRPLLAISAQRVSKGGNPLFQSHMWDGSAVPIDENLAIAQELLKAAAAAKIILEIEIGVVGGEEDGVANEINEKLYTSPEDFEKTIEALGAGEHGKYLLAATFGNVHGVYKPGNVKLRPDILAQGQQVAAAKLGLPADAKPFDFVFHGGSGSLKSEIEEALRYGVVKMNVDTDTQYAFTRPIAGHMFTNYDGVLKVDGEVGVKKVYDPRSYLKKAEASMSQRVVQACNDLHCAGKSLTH
GDH-TPI counter-1 = inhibits GDH-TPI coupling enzymes, artifact for Mtb FBA screen; GDH-TPI coupled enzyme counterscreen, NADH absorbance; inhibition, % at 4.8 µM; actives 1.2% (n = 360,000); AID 588335; in the data active = inhibition above about 30%
PrP 5UTR inh = inhibition of PrP 5' UTR reporter expression. cell-based PrP 5' UTR mRNA reporter, plate reader. actives 0.35% (n = 340,000). AID 488862. inhibition, % (test concentration not listed); in the data active = inhibition above about 52%
Mtb FBA confirm = Mtb FBA inhibition, confirmed | shares compounds with Mtb FBA inh | purified M. tuberculosis FBA, fluorescence read-out | inhibition, % at 1 µM | AID 651616 | actives 78% (n = 5,600)
GDH-TPI counter-2 = counter-screen for M. tuberculosis FBA inhibitors: GDH-TPI coupled enzyme inhibition; inhibition, % at 1 µM; GDH-TPI coupled enzyme counterscreen, fluorescence; AID 652141; actives 81% (n = 5,600); shares compounds with Mtb FBA inh; in the data active = inhibition above about 10%
GDH-TPI dose = GDH-TPI dose response counter-screen for Mtb FBA; shares compounds with Mtb FBA inh; actives 79% (n = 170); IC50, µM; AID 652145; GDH-TPI coupled enzyme assay, fluorescence, artifact counterscreen; call rule not given here
Hits are given with their value; . = inactive; / = no result shown; + = active, no number. Only some compounds are listed: those with a hit (about 3.8% of all), similar ones and a draw of the others. Cut-off read from the data, not from the text of the source, unless noted: active = inhibition above about 27%; inactive = the rest.

SMILES | Mtb hypoxia rep | Y pestis TopoI | PrPC surface inh | Mtb FBA inh | GDH-TPI counter-1 | PrP 5UTR inh | Mtb FBA confirm | GDH-TPI counter-2 | others
CCCSc1nnc(NC(=O)c2sc3nc(-c4cccs4)ccc3c2N)s1 | . | . | . | 43 | 37 | . | 153 | 116
CC(C)(C)n1nnnc1CN(Cc1ccco1)Cc1cc2cc3c(cc2[nH]c1=O)OCO3 | / | . | . | 46 | . | . | . | .
COC(=O)c1ccc(N2CCCCC2)c(N)c1 | . | . | . | . | . | . | / | /
Cc1cccc(NC(=O)c2nc[nH]c2C(=O)NC(C)C(=O)OCc2ccccc2)c1 (stereo unspecified) | . | / | / | / | / | / | / | /
CCC(=O)NCCCNc1nc2c(C)cccc2cc1C#N | . | . | . | 38 | . | . | 142 | 102
CCOC(=O)C1C2COc3ccccc3C2N2C(=O)N(c3cccc(Cl)c3)C(=O)[C@]12C (stereo partly specified) | . | / | / | / | / | / | / | /
Cc1ccc(Cn2c(C3CCCN3c3nc(-c4ccc(F)cc4)cs3)nc3cc(C(=O)NCCCO)ccc32)cc1 (stereo unspecified) | . | . | . | 70 | . | . | . | .
CCCc1cc(=O)oc2cc(OCc3nn[nH]n3)ccc12 | . | . | . | 34 | . | . | 57 | 36
Cc1ccc(NC(=S)N/N=C/c2c(C)[nH]c3ccccc23)cc1 | / | . | . | . | . | . | / | /
COc1ccc(Cl)cc1-c1nc(SCC(=O)NC(C)(C)C)n[nH]1 | . | . | . | 29 | . | . | 100 | 93
COc1ccc2nc(C)cc(Nc3ccc(C(=O)O)cc3)c2c1 | . | . | / | . | . | . | / | /
Oc1ccc(-c2cn3ccccc3n2)cc1 | . | . | . | 56.5 | . | . | . | .
Cc1cccc(C2C3C(=O)N(Cc4ccccc4)C(=O)C3[C@]3(C)C(=O)N(c4cccc(Cl)c4)C(=O)N23)c1 (stereo partly specified) | . | / | / | / | / | / | / | /
N#Cc1nc(-c2ccco2)oc1N1CCOCC1 | . | . | . | 82 | . | . | 198 | 160
Cn1c(=O)c2cc(NC(=S)NC3CC3)ccc2n1Cc1ccccc1 | / | . | . | 41 | . | / | . | .
O=C(COc1ccccc1)NCC(=O)NN=Cc1ccco1 | . | / | / | / | / | / | / | /
Cc1ccc2nc(-c3ccc(N4C(=N)SC5CS(=O)(=O)CC54)cc3)sc2c1 (stereo unspecified) | . | . | . | 48 | . | . | 80 | 66
Nc1nc(N2CCN(C(=O)c3ccco3)CC2)nc2ccc(Br)cc12 | . | . | / | . | . | . | / | /
COCCOC(=O)CSc1ncccc1-c1nc2cc(C)c(C)cc2[nH]1 | . | . | . | 30 | . | . | 191 | 156
CC(CCc1ccc2c(c1)OCO2)=NN=C(N)SC1CC(=O)N(c2ccc(Cl)cc2)C1=O (stereo unspecified) | . | / | / | / | / | / | / | /
COc1cc(C#Cc2c(-c3cncn3C)n(C)c3ccc(-c4ccc5cc[nH]c5c4)cc23)cc(OC)c1 | / | . | . | 35 | . | . | 56 | 46
COc1ccc2c(c1)nc(NCCO)n2C | . | . | . | 37 | . | . | 187 | 170
CCC(=O)NC(c1cccs1)c1cc(Cl)c2ccccc2c1O (stereo unspecified) | . | . | . | 39 | . | . | 116 | 80
CCC(C)(C)n1nnnc1CN(Cc1ccco1)Cc1cc2cc3c(cc2[nH]c1=O)OCO3 | / | . | / | 35 | . | . | 90 | 97
CN1CCN(CCCNc2nc3ccccc3c3nc(-c4ccccc4)nn23)CC1 | . | . | . | . | . | . | / | /
SMILES | Mtb hypoxia rep | Y pestis TopoI | PrPC surface inh | Mtb FBA inh | GDH-TPI counter-1 | PrP 5UTR inh | Mtb FBA confirm | GDH-TPI counter-2 | others
CCC(C)C1CN=C(N)N1CCc1cc(C(F)(F)F)cc(C(F)(F)F)c1 (stereo unspecified) | . | / | / | / | / | / | / | /
CN(C)C(=NS(=O)(=O)c1ccc(Cl)cc1)c1ccc(F)cc1 | . | / | / | / | / | / | / | /
CN(C)c1ccc(P(=O)(CC(=O)NN=Cc2ccc(C#N)cc2)OCCCl)cc1 (stereo unspecified) | . | / | / | / | / | / | / | /
COCCNC(=O)/C(C#N)=C/c1ccc(O)c([N+](=O)[O-])c1 | . | . | . | . | . | . | / | /
COc1ccc2nc(NCCCNC(=O)c3cc(OC)c(OC)c(OC)c3)c(C#N)cc2c1 | . | . | . | 32 | . | . | . | . | GDH-TPI dose=4.4
O=C(O)c1sc2cc(C(F)(F)F)cnc2c1-c1cccs1 | . | . | . | 30 | . | . | + | +
CC1(C)Cc2c(c(N3CCCC3)nc3sc(C(=O)Nc4ccccc4)c(N)c23)CO1 | . | . | . | 34 | . | . | + | +
C=CCOc1c(CNc2cccc(C(=O)O)c2)cccc1OCC | . | . | . | . | . | . | / | /
COc1ccc(C=NNC(=O)C2(C)NC(C)(C)Cc3ccccc32)cc1 (stereo unspecified) | . | / | / | / | / | / | / | /
COc1ccc(NN=C2CCCCC2=O)cc1 | . | / | / | / | / | / | / | /
O=C(CN1CCCC1)NN=Cc1ccc(-c2cccc(Cl)c2)o1 | . | / | / | / | / | / | / | /
COc1ccc(-c2ccc(C(=O)NCCN(C)C)c3occc23)c(C)c1 | / | . | . | 33 | . | / | 33 | 25
COC(=O)c1oc2ccc(Cl)cc2c1N | . | . | . | 67 | . | . | . | .
COc1cc(OC)cc(-c2c(-c3cccs3)c3cc(-c4ccc5cc[nH]c5c4)ccc3n2C)c1 | . | . | . | 28 | 38 | . | 116 | 111
Clc1ccccc1-c1nnc2sc(-c3ccc4c(c3)OCO4)nn12 | . | . | . | 28 | . | . | + | +
C=C(Cl)COc1ccc2c(CCC)cc(=O)oc2c1 | / | . | . | . | . | . | / | /
CCN(C(=O)c1cnc(NC(C)C)cc1C(F)(F)F)c1ccc(Cl)cc1Cl | . | . | . | 51 | . | . | 85 | 62
CCOc1ccc2oc(C(=O)N3CC(C)OC(C)C3)c(C)c2c1 (stereo unspecified) | . | . | . | . | . | . | / | /
CCC(C)NC(=O)c1cc2c(=O)n3cccc(C)c3nc2s1 (stereo unspecified) | . | . | . | 103.9 | . | / | 170.8 | 147.4
CSC(=C[N+](=O)[O-])Nc1ccc(F)cc1 | . | / | / | / | / | / | / | /
CSc1nnc(-c2ccc(S(=O)(=O)N3CCCC3)cc2)n1C | . | . | . | 47 | . | . | 92 | 71
CCN(CC)S(=O)(=O)c1cccc(C(=O)NN=Cc2ccc(N3CCOCC3)cc2)c1 | . | / | / | / | / | / | / | /
CCOC(=O)C(=O)C1=CN(Cc2ccccc2)C=C(C#N)C1 | . | . | . | 29 | . | . | 98 | 70
COc1ccc(/C=C(/NC(=O)c2cccs2)C(=O)Nc2ccc(C)cc2)cc1OC | . | . | . | . | . | . | / | /
CC1=NNC(=O)C1CCC(=O)NN=Cc1ccco1 (stereo unspecified) | . | / | / | / | / | / | / | /
CCN(C(=O)COc1ccc2ccc(=O)oc2c1)C1CCCCC1 | . | . | . | 35 | . | . | 72 | 51
Cc1cc(NC(=O)CCCC(=O)NCc2cccs2)no1 | . | . | . | 57 | . | . | 88 | 62
CC(=O)Nc1ccc(C2=NN(c3ccccc3)C(c3ccccc3)C2)cc1 (stereo unspecified) | . | . | . | 105 | . | . | 42 | 33
CCCC(=O)NCc1ccc2c(c1)cc(C)n2C | . | . | . | . | . | . | / | /
